In PubChem BioAssay (NCI) one finds growth data, which are given here for 14 compounds.

What all share (test): NCI-60 one-dose screen, 48 h (100 = growth as untreated, 0 = no growth, -100 = all killed)
Conditions in all cases: 10 µM unless noted

Assay [1] relates to SK-MEL-2 melanoma.
For assay [2], the system named is EKVX NSCLC.
Assay [3] concerns UO-31 renal.
Assay [4] concerns TK-10 renal.
Assay [5] relates to ACHN renal.
The test system of assay [6] is CAKI-1 renal.
The subject of assay [7] is A498 renal.
Assay [8] deals with CCRF-CEM leukemia.
Assay [9] relates to MOLT-4 leukemia.

The panel holds about 83,000 compounds, 20% with a hit somewhere; the sample as a whole holds those more often.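 Assay: single dose, 48 h. Readout: percent growth (0 = no net growth; negative = cell death). Active: <10.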 Unmarked numbers belong to inactive results. The source made the active and inactive calls.

As to `COc1ccc(-c2nc3ccc(C(=O)NN4C(=O)c5ccc([N+](=O)[O-])cc5C4=O)cc3[nH]2)cc1`, the growth was 101% in assay [1]; 90.7% in assay [2]; 88.6% in [3]; 101% in assay [4]; 98.4% in [5]; 92.6% in assay [6]. For the same compound, the figures for the growth in assay [7], in [8] and in [9] were 103%, 83.3% and 98.7%, respectively.

On to `Cn1cc(-c2cc3nc(-c4c[nH]c5ccc(Br)cc45)cc(N)n3n2)c2ccccc21`, for which the growth in [1] is -86.5% (active); in assay [2], -79.4% (active); in assay [3], -97.7% (active); in assay [4], -90.3% (active); in [5] it was -98.4% (active); in [6], -87.8% (active). For the same compound, the growth is -25% (active) in [7], -19.6% (active) in [8] and -33.8% (active) in assay [9].

Take `O=c1oc2ccccc2cc1-c1csc(N=Nc2c(O)[nH]c3ccc(Cl)cc23)n1`: the growth was 112% in assay [1]; 100% in assay [2]; 97.7% in assay [3]; 109% in assay [4]; 110% in [5]; 106% in [6]. Also, the growth was 98.6% in [7], 103% in assay [8] and 109% in assay [9].

On to `CC(C)Sc1nc(NCCc2c[nH]c3ccccc23)c(C#N)c(-c2ccccc2)n1`, for which the growth is 68.7% in [1]; 18% in [2]; 32.1% in assay [3]; 67.4% in [4]; 33% in assay [5]; 34.3% in assay [6]. In addition, the values for the growth in assay [7], in assay [8] and in assay [9] were 23.4%, 8.66% (active) and 5.18% (active), respectively.

Take `CC(C)CSc1nc(NCCc2c[nH]c3ccccc23)c(C#N)c(-c2ccc(F)cc2)n1`: the growth in [1] was 78.9%; in assay [2] it was 45.9%; in assay [3], 70.3%; in [4] it was 92.4%; in assay [5], 59.6%; in [6], 49.2%. For the same compound, the growth in [7] was 92.8%; in [8], 22.1%; in assay [9], 27.9%.

Regarding `Cc1ccc(C(SCCNCc2cc(N(C)C)ccn2)(c2ccccc2)c2ccccc2)cc1`, the growth in assay [1] is -36.3% (active); in assay [2], -24.8% (active); in [3], 8.42% (active); in assay [4], -4.26% (active); in assay [5] it was 3.79% (active); in assay [6] it was -10.4% (active). Also, the growth in assay [7] is -43.8% (active); in assay [8], -3.65% (active); in assay [9], 8% (active).

In the case of `CC(=O)OCC1OC(OC2C(COC(C)=O)OC(n3cc(COc4ccc5ccc(=O)oc5c4)nn3)C(OC(C)=O)C2OC(C)=O)C(OC(C)=O)C(OC(C)=O)C1OC(C)=O` (stereo unspecified), the growth is 113% in [1]; 107% in assay [2]; 74.7% in [3]; 108% in assay [4]; 102% in assay [5]; 88.1% in assay [6]. For the same compound, the growth in [7] is 116%; in [8] it was 100%; in assay [9], 97%.

Regarding `O=C(Nc1cccc(-n2cnc3cc(-c4ccc(O)cc4)ccc32)c1)C1CC1`, the growth in assay [1] is 58.4%; in assay [2] it was 44.4%; in [3], 23.4%; in assay [4] it was 67.4%; in [5], 15.4%; in assay [6] it was 26.2%. Moreover, the figures for the growth in [7], in assay [8] and in assay [9] were 78.2%, 25.6% and 12.7%, respectively.

`Cc1ccc(C(=O)CSc2nc3ccc(C)cc3c(=O)n2-c2ccc(F)cc2)cc1`: the growth in assay [1] was 116%; in assay [2], 62.8%; in assay [3], 43.8%; in assay [4] it was 56.3%; in assay [5], 19.3%; in assay [6], 53%. The growth was 19.6% in assay [7], 88% in assay [8] and 93.2% in [9].

`NS(=O)(=O)c1ccc(CCNC(=O)CSc2ccc(-c3ccc(Br)cc3)nn2)cc1`: the growth in assay [1] was 56.4%; in [2], 74.3%; in assay [3], 56.4%; in assay [4], 72.2%; in assay [5], 59.6%; in assay [6], 65.3%. Further, the growth was 78.4% in assay [7], 54.3% in assay [8] and 39% in assay [9].

With `COCOc1cc2c(=O)c(C)c(C(=O)N[C@@H](Cc3ccccc3)C(O)C(=O)NCc3ccccc3)oc2cc1OC` (stereo partly specified), the growth in assay [1] was -2.79% (active); in assay [2] it was 78.4%; in [3] it was 81.5%; in assay [4], 88.8%; in assay [5], 83.7%; in assay [6], 50.5%. Also, the growth in assay [7] was -6.29% (active); in assay [8], 96.1%; in [9], 87.8%.

For `Clc1cccc(Cl)c1/C=C/c1cc(/C=C/c2ccc(Br)cc2)c2ccccc2n1`, the growth in [1] is 123%; in assay [2] it was 89.8%; in assay [3] it was 70.2%; in [4], 126%; in assay [5] it was 100%; in assay [6], 73.4%. Also, the growth is 142% in [7], 85% in [8] and 84.8% in assay [9].

For the compound `CCOC(=O)C1=C(N)N(c2ccccc2)C2=C(C(=O)CC(C)(C)C2)C1c1ccc([N+](=O)[O-])cc1` (stereo unspecified), the growth is 97.2% in [1]; 86.4% in [2]; 95.7% in [3]; 113% in [4]; 87.9% in assay [5]; 68.4% in [6]. In addition, the growth in [7] was 114%; in assay [8], 89.1%; in assay [9], 78.3%.

`CC1(C)CC[C@]2(C(=O)O)CC[C@]3(C)C(=CCC4[C@@]5(C)C[C@@H](O)[C@@H]6OC(c7ccccc7F)OC[C@@]6(C)C5CC[C@]43C)C2C1` (stereo partly specified): the growth was -14.8% (active) in assay [1]; 13.8% in [2]; 4% (active) in assay [3]; 7.15% (active) in assay [4]; 4.14% (active) in [5]; 9.12% (active) in assay [6]. Moreover, the growth in assay [7] was 31%; in assay [8], 17%; in assay [9] it was 2.87% (active).
